The sample as a whole holds a higher share of hits than the screen did.
12-LOX inh: Primary qHTS assay for inhibitors of human arachidonate 12S-lipoxygenase (ALOX12): Round 2; purified 12hLO, xylenol orange hydroperoxide absorbance; 580,000 compounds, 1.1% hits; Potency, µM (series often up to 108 µM), without a hit: top-dose activity change, negative = inhibition, hits mostly inhibitors; note: potency is the fitted concentration of half-maximal effect
Target sequence (P18054 whole entry, looked up): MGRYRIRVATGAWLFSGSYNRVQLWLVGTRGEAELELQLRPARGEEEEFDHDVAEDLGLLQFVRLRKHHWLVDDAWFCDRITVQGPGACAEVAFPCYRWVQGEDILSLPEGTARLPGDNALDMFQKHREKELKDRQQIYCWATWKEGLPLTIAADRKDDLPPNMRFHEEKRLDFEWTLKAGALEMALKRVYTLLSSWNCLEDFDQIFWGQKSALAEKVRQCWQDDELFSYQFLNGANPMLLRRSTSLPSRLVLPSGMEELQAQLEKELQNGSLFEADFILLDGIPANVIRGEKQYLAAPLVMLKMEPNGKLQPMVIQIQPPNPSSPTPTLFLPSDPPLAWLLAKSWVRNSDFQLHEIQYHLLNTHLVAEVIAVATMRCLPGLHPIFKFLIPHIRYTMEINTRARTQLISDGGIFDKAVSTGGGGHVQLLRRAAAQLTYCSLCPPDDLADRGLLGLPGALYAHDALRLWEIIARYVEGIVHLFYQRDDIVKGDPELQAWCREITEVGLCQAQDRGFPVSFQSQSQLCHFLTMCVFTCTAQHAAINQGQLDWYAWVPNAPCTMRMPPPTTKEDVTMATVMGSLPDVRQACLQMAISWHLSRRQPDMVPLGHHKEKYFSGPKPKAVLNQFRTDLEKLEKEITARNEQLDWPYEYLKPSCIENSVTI
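Purified human 12hLO (150 nM final) in 25 mM Hepes, 0.01% Triton X-100, pH 7.0 was preincubated 15 min at room temperature with compound. Then 40 uM arachidonic acid was added, 30 min. Hydroperoxide was read by Fe-XO absorbance ratio 573/405 nm.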
IL1B secr inh: qHTS for Inhibitors of Inflammasome Signaling: IL-1-beta AlphaLISA Primary Screen; AID 743279, 2014; activity change, % at 57.5 µM; THP-1 LPS/ATP IL-1B secretion, AlphaLISA, 16 h; stronger effect = lower value; 360,000 compounds, 4.7% hits; in the data active = activity change below about -50%; inconclusive = mostly about -30% to -49%
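THP-1 cells pretreated 1 hr with compounds (up to 57.5 uM final), then stimulated with LPS (250 ng/mL final) plus ATP (1.25 mM final); secreted IL-1B measured by AlphaLISA after 16 hr, decreased signal indicating inhibition.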
TDP1 cell noCPT: qHTS for Inhibitors of human tyrosyl-DNA phosphodiesterase 1 (TDP1): qHTS in cells in absence of CPT; DT40 Tdp1-/- hTDP1 cells, no CPT, ATP luminescence, 48 h; Potency, µM (series often up to 46.2 µM), for the others: top-dose activity change, negative = growth inhibition, usual class: inhibitors; 420,000 compounds, 15% hits; note: potency is the fitted concentration of half-maximal effect; nearly all actives have a fitted effect of over 55% in size
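Stably hTDP1-transfected Tdp1-null chicken DT40 cells were treated with library compounds minus camptothecin and grown for at least 48 hr at 37 °C, after which cellular ATP was quantified by luminescence.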
HT1080NT lethal: qHTS for induction of synthetic lethality in tumor cells producing 2HG: qHTS for the HT-1080-NT fibrosarcoma cell line; HT-1080-NT fibrosarcoma viability, CellTiter-Glo ATP luminescence, 48 h; Potency, µM (top dose mostly 46.1 µM), without a hit: at the top dose activity, negative = less viability, actives largely listed as cytotoxic; 360,000 compounds, 1.6% hits; AID 686970, 2013;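 note: NT is the 2HG producing partner of a matched IDH1 knockdown line; potency is the fitted concentration of half-maximal effect; 0% = DMSO-treated cells and -100% = media-only wells without cells; nearly all actives have a fitted effect of over 55% in size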
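Fibrosarcoma NT cells, 750 per well in 5% FBS RPMI, were exposed to compound for 48 hours. Viability: CellTiter-Glo luminescence.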
DT40 TDP1 CPT: qHTS for Inhibitors of human tyrosyl-DNA phosphodiesterase 1 (TDP1): qHTS in cells in presence of CPT; chicken DT40 Tdp1-/-;hTDP1 cells + 20 nM CPT, ATP luminescence, 48 h; Potency, µM (series often up to 46.2 µM), for inactives: at the top dose activity change, negative = growth inhibition, actives largely listed as inhibitors; 420,000 compounds, 12% hits; AID 686979, 2013; note: potency is the fitted concentration of half-maximal effect; nearly all actives have a fitted effect of over 55% in size
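Chicken DT40 Tdp1-/- cells complemented with human TDP1, 400 cells/well, exposed to compounds plus 20 nM camptothecin for at least 48 h at 37 C; viability read as ATP content by CellTiter-Glo luminescence.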
HT1080 IDH1KD tx: qHTS for induction of synthetic lethality in tumor cells producing 2HG: qHTS for the HT-1080-IDH1KD cell line. HT-1080 IDH1 knockdown viability, ATP luminescence, 48 h. Potency, µM (series often up to 46.1 µM), for inactives: top-dose activity, negative = toxicity, hits mostly cytotoxic. 360,000 compounds, 2% hits;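 note: potency is the fitted concentration of half-maximal effect; 0% = DMSO wells and -100% = cell-free medium wells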
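Viability of IDH1-knockdown HT-1080 fibrosarcoma cells was assessed by CellTiter-Glo after 48 h at 37 °C with titrated compound; concentration-effect curves were classified by fit quality and response size.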
The depositor's hits bear a star; i = inactive; ? = inconclusive; · = no result shown; [ ] = remark or other dose. Unless noted, calls come from the whole dose curve; as a rule, active = well fitted curve in the direction sought with a large enough effect; inconclusive = small, poorly fitted or top-dose-only effect, or another doubt; inactive = no such curve, though single readings can be large; an effect the other way counts as inactive or inconclusive. Unless noted, % is set by controls: 0 for no effect and ±100 for the full control effect.

SMILES	12-LOX inh	IL1B secr inh	TDP1 cell noCPT	HT1080NT lethal	DT40 TDP1 CPT	HT1080 IDH1KD tx
COc1cc(C2c3c([nH]c(=O)[nH]c3=O)Nc3ccc4ccccc4c32)cc(OC)c1OC (stereo not drawn)	?	-92*	-22%	?	0%	-26%
c1ccc(OCc2nnc3sc(-c4ccccc4)nn23)cc1	8.9µM*	·	·	·	·	·
Cc1cccc(CN2CCCC(CO)CCNC(=O)CC2)c1 (stereo not drawn)	35%	·	·	·	·	·
Cc1c(C(=O)N2CCCC2)oc2c1-c1nn(CC(=O)NCc3ccccc3F)cc1CC2	-22%	·	?	·	?	·
CCC(Sc1ncnc2sc3c(c12)CCCC3)C(=O)OC(C)C (stereo not drawn)	-2%	·	?	·	18µM*	·
C[C@@H](NC(=O)c1ccccc1)c1onc(-c2cccnc2)c1C(=O)O	2%[176 µM]	·	·	·	·	·
c1ccc(OCc2nc(C3CCCNC3)no2)cc1 (stereo not drawn)	16%	·	·	·	·	·
CCOc1ccc(NC(=O)NC(C)CC)cc1 (stereo not drawn)	0%	-18	18µM*	-9%	?	-5%
CCCC(=Nc1ccccc1OC)C1=C(O)CC(c2ccccc2)CC1=O (stereo not drawn)	5%	i	?	-7%	?	1%
Cc1cccc(CCNC(=O)CCc2c(C)nc3c4c(C)cc(C)nc4nn3c2C)c1	-3%	·	-17%	·	?	·
CN1CCN(S(=O)(=O)c2cccc(C(=O)N3C[C@@H]4CCN[C@@H]4C3)c2)CC1	87%	·	·	·	·	·
O=C(O)CC/C(=C/c1cccc(NC(=O)c2ccccc2Cl)c1)c1nc2ccccc2s1	?	32	?	?	2%	-21%
CCOC(=O)c1cccc(NC(=O)CC2C(=O)N(c3ccc(Cl)cc3)C(=O)N2C2CCCC2)c1 (stereo not drawn)	?	·	18µM*	·	21µM*	·
O=C(/C=C/c1cn(-c2ccccc2)nc1-c1cccnc1)c1ccco1	9%	-96*	10µM*	?	15µM*	?
CCOC(=O)c1cnc(-n2nc(C)cc2C)nc1NC	-4%	-14	?	7.1µM*	?	?
Cc1cc(C)c(NC(=O)CN2CCN(c3ccccn3)CC2)c(C)c1	?	-7	-18%	15%	19%	11%
CC(=O)c1ccc(NCC2COc3ccccc3O2)c([N+](=O)[O-])c1 (stereo not drawn)	-7%	24	13µM*	-1%	?	-15%
Cc1cc(C)c2nc(-c3ccc(N)cc3)cc(C(=O)O)c2c1	-16%	·	·	·	·	·
CC1CCC(NC(=O)c2ccccc2Sc2ccccc2C#N)CC1 (stereo not drawn)	-26%	·	·	·	·	·
COCCSc1ccccc1C(=O)Nc1cc(C)on1	?	30	-7%	2%	-19%	19%
COc1cc2c(cc1OC)CN(Cc1ccc(OC)c(C)c1OC)CC2	?	-12	21µM*	-24%	29µM*	-25%
O=C(CNC(=O)OCc1ccccc1)NCC(=O)N1CCCC1C(=O)OCc1ccccc1 (stereo not drawn)	435%	-88*	-21%	-1%	?	-15%
O=c1cc(N2CCC(Cc3ccccc3)CC2)[nH]c(=O)n1C1CCCCC1	0%	24	16µM*	10%	?	2%
COc1ccc(NC(=O)CN(C)C(=O)CNC(=O)c2ccc(C)s2)cc1	13%	14	8%	2%	-4%	1%
O=C(NCC1(N2CCOCC2)CCCCC1)c1ccc(NC(=O)c2cccs2)cc1	34%	·	·	·	·	·
SMILES	12-LOX inh	IL1B secr inh	TDP1 cell noCPT	HT1080NT lethal	DT40 TDP1 CPT	HT1080 IDH1KD tx
Clc1cccc(-n2cc(-c3ccccc3)c3c(N4CCCCC4)ncnc32)c1	?	·	23µM*	·	16µM*	·
CC(C)c1nc(SCC(=O)Nc2cccc(C(F)(F)F)c2)c2c(=O)n(C)c(=O)n(C)c2n1	5%	0	3.7µM*	13%	4.6µM*	2%
CN(C)c1cccc(C(=O)OCC(=O)NCC2CCCO2)c1 (stereo not drawn)	32%	-5	3%	0%	-21%	19%
CCOc1ccc2nc(-c3ccccc3)[nH]c2c1	-9%	-3	21µM*	8.2µM*	9.2µM*	9.2µM*
Cc1ccc(-n2c(-c3ccccc3)nsc2=NC#N)cc1	·	·	?	·	13µM*	·
O=C(NNC(=S)Nc1cccc(C(F)(F)F)c1)c1ccc(Cl)cc1Cl	?	-52*	26µM*	?	?	?
CN(C)S(=O)(=O)c1cccc(NC(=O)c2ccc3ccccc3n2)c1	-45%	·	·	·	·	·
COCCCNC(=O)c1ccc(-c2nc3ccccc3nc2-c2ccccc2)cc1	274%	-9	23µM*	-3%	?	0%
Cc1cccc(NC(=S)NC(C)CCc2ccccc2)c1 (stereo not drawn)	40µM*	-96*	?	-10%	?	0%
CC(=O)Nc1ccc(NC(=O)CS(=O)(=O)c2cn(CC(=O)N3CCC(C)CC3)c3ccccc23)cc1	337%	8	-4%	-2%	-25%	-1%
CCc1ccc([S+](=O)([O-])c2nnn3c2nc(NC2CC2)c2ccccc23)cc1	-17%[6.33 µM]	·	·	·	·	·
O=C(CSCc1ccc(Cl)cc1)Nc1ccc(O)cc1C(=O)O	6.3µM*	3	-16%	14%	5%	-15%
COc1cc(Cl)ccc1S(=O)(=O)N1CCC(C(N)=O)CC1	-11%	·	·	·	·	·
Cc1cnc(NC(=O)C(C)N2CCN(C)CC2)s1 (stereo not drawn)	2.5µM*	-11	-6%	-10%	-8%	0%
Fc1ccc(Cn2cnc3ccccc32)cc1	0%	-14	-34%	-11%	-28%	-11%
C/C(=N\NC(=O)c1c(Br)c(C)nn1C)c1cccc(NC(=O)C2CCC2)c1	-10%	-25	?	15%	-30%	9%
